# Source: PubChem BioAssay (National Center for Advancing Translational Sciences (NCATS))
# Pf Dd2 inh: Plasmodium falciparum Dd2 growth inhibition. AID 1347417. P. falciparum Dd2 growth, SYBR Green, 72 h. 120,000 compounds, 4.3% hits. Potency, µM (titrated, usually from 28.9 µM), without a hit: top-dose activity, negative = inhibition, usual class: inhibitors; active = well fitted inhibition curve with a large enough effect;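 note: plate controls were DMSO vehicle for no effect and reference drug for full effect; nearly all actives have a fitted effect of over 65% in size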
#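 Readout: SYBR Green fluorescence, 485 nm excitation, 535 nm emission, after ~16 h lysis at 37C. Before that, Dd2-infected red cells (2.5% hematocrit) grew 72 h with compound, 29 uM top final concentration.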
# * hit, by the source's call; i = inactive; [ ] = remark or other dose. The full list was thinned out, with hits kept by preference. Potency is the fitted concentration of half-maximal effect.
SMILES,Pf Dd2 inh
COc1ccccc1CNC(=O)c1ccc2c(c1)CCN2S(=O)(=O)c1ccccc1,-16%
O=C1NCCC[C@@H]1NC(=O)[C@@H]1CN(C(=O)c2cccc(F)c2)CCN1C(=O)c1cnccn1,-18%
COc1ccc(C(=O)N2CCC(n3cc(-c4nc(C)no4)nn3)C2)cc1OC (stereo not drawn),-14%
COCC1CN(S(=O)(=O)c2cccnc2)CC12CCOCC2 (stereo not drawn),11%
Cc1ccccc1C(=O)Nc1sc2c(c1C(=O)N1CCCCC1)CCC(C(C)(C)C)C2 (stereo not drawn),5.6µM*
CCC(=O)Nc1ccc2nc(SCCOc3cccc(C)c3)sc2c1,i
O=C1CC2(CCN([S+](=O)([O-])c3cccc(C(F)(F)F)c3)CC2)Oc2cc(Cl)ccc21,i
COCc1ccc2c(c1)c(OC(C)(C)C(=O)NCC[S+](C)(=O)[O-])nn2CCC(C)C,-27%[44.1 µM]
Cc1cccc2nnc(N3CCCN(C(=O)c4ccccc4Cl)CC3)n12,i
COc1ccc(C(=O)N[C@@H]2CCC[C@@H]2C(=O)N(C)C)cc1,14%
Cc1nn2c(=O)cc(COC(=O)c3ccc(C(C)(C)C)cc3)nc2s1,18%
O=C(O)C1CC2(CCN(C(=O)NCc3ccccc3F)CC2)CN1 (stereo not drawn),-17%
CS(=O)(=O)N1CCC(C2CCN(C(=O)c3ccc(Cl)s3)C2)CC1 (stereo not drawn),i
CCCn1ccnc1-c1c(-c2ccccc2)ncn1CCCC(=O)OC,1%
O=C(N1C[C@@H](CO)[C@H](c2ccncc2)C1)C1(c2ccccc2)CC1,-7%
CC(C)NC(=O)[C@@H]1C[C@H](N)CN1S(=O)(=O)c1cccc2nsnc12,19%
CC(=O)NCC(=O)N1Cc2ccccc2CC2(CCN(CC3CCNC3)CC2)C1 (stereo not drawn),9%
Cc1nc2ncnn2c(C)c1CCC(=O)NCC1CCOc2ccccc2C1 (stereo not drawn),6%
CCOc1ccccc1C(=O)NCc1nnc2cc(-c3nc(CC)no3)ccn12,i
CCCCn1cc(S(=O)(=O)c2ccc(OC)cc2)c(=O)c2cc(F)c(N3CCCC3)cc21,-12%
Cc1nc(C)c(C(=O)N2CCC(c3noc(-c4ccccn4)n3)C2)s1 (stereo not drawn),14%[5.79 µM]
CNC(=O)C(C)(C)N1CCC[C@H]1C(=O)NCCc1ccccc1,-11%[44.1 µM]
COc1ccc(C(=O)NC(C(=O)N2CCCC2)C2CCN(C(=O)c3ccc(OC)cc3)CC2)cc1 (stereo not drawn),i
Cc1ccc(C(=O)N2CCC3(CC(C(C)C)=NO3)C2)cc1 (stereo not drawn),21%[44.1 µM]
O=C(c1ncn[nH]1)N1CCN(c2cc(C3CC(O)C3)ncn2)CC1 (stereo not drawn),-7%
SMILES,Pf Dd2 inh
Cc1ccc(C(=O)N2CCC(n3cc(-c4nc(C5CC5)no4)nn3)C2)s1 (stereo not drawn),10µM*
CC1CCN(Cc2c(O)ccc3c(=O)c(Oc4ccccc4Cl)c(C(F)(F)F)oc23)CC1,0.63µM*
COCC(=O)N[C@H]1C[C@@H](Cc2cc(-c3ccccc3)on2)C1(C)C,7.9µM*
CCCC(=O)N1Cc2ccccc2CC2(CCN(Cc3cccnc3)C2)C1 (stereo not drawn),11µM*
CCCNC(=O)C(NC(=O)c1ccc(C)cc1)C1CCN(C(=O)c2ccc3c(c2)OCO3)CC1 (stereo not drawn),i
Oc1cc(-c2cccc(Cl)c2)cc2c1OCCN(c1cc(C3CC3)ncn1)C2,i
CCC1CCCCN1S(=O)(=O)c1ccc(NC(=O)c2cc(=O)c3c(C)cc(C)cc3o2)cc1 (stereo not drawn),-11%
CCOc1ccccc1NC(=O)c1c(NC(=O)C(C)Oc2ccc(Cl)cc2)sc2c1CCCCC2 (stereo not drawn),10µM*
Cc1cccc(Cl)c1NC(=O)CN1C(=O)NC(c2ccc(Cl)cc2)C2=C1COC2=O (stereo not drawn),-16%
NC(=O)C1CCN(C(=O)c2ccc3c(c2)N(Cc2cccc(Cl)c2)C(=O)c2ccccc2S3=O)CC1 (stereo not drawn),i
COc1ccc(C(=O)NC(C(=O)NCC(C)C)C2CCN(C(=O)C3CCCC3)CC2)cc1 (stereo not drawn),i
O=C1CCN(C(=O)c2cccnc2)CCCC(c2nc(-c3ccccc3)no2)CCN1 (stereo not drawn),i
COC[C@H]1NC(=O)CC[C@H]1C(=O)Nc1cccc(OC(F)(F)F)c1,-14%
CC(=O)NCCC1CCN(C(=O)Nc2ccc(C)cc2)CC1,-13%
O=C(Nc1ccc2ncnc(N3CCCCC3)c2c1)c1ccc(F)cc1,i
Cc1ccc(N2CC(NC(=O)c3ccc(S(=O)(=O)N4CCOCC4)cc3)CC2=O)cc1 (stereo not drawn),i
COc1ccc(Cn2c(C(=O)O)c(CNCc3ccccc3F)c3ccc(OC)cc32)cc1,8.9µM*
COc1ccccc1-c1nc2c(c(SCc3cccc(Cl)c3)n1)Cc1c(CO)cnc(C)c1O2,2.5µM*
O=C(CC1CCOCC1)N1CCN(Cc2cccc(F)c2)CC1,48%
O=C(O)C[C@@H]1CCN(C(=O)C2CCCCC2)C[C@@H]1CCN1CCN(c2ccccn2)CC1,-3%
COCCNc1ccc(-c2nc(-c3ccco3)no2)cc1[N+](=O)[O-],-21%
Cc1cc(C(F)(F)F)nn1CC(=O)NCC1Cn2cccc2C(=O)N1CC(C)C (stereo not drawn),10%
C[C@]1(CO)[C@H]2Cc3sc(NC(=O)c4ccc(F)cc4)nc3[C@@H](CC(=O)NC3CCCCC3)[C@]2(C)CC[C@H]1O,-10%
COc1cccc([S+](=O)([O-])N2CCCC3(COc4ccccc4C(=O)N3)C2)c1 (stereo not drawn),-20%
CC(C)C[C@@H](NC(=O)[C@@]1(O)C[C@@H](O)[C@H](O)[C@@H](NS(=O)(=O)c2cccc(C(F)(F)F)c2)C1)C(N)=O,i
SMILES,Pf Dd2 inh
CN1CCC(Oc2ccc(C(=O)N3CCOCC3)cn2)CC1,7%
CCCN1C(=O)c2[nH]nc(-c3ccccc3)c2C1c1cccc(O)c1 (stereo not drawn),-19%
CCCCCn1c(=N)n(CC(O)COc2cccc(C)c2)c2ccccc21 (stereo not drawn),1µM*
O=C(c1cccnc1)N1CCC(N2CC3CC(C2)[C@H]2CCCC(=O)N2C3)CC1 (stereo partly drawn),-8%
CCC(=O)C1=C(c2cccc([N+](=O)[O-])c2)N(C(=O)CC)n2c(nnc2-c2ccccc2)S1,1.1µM*
O=C(N1CCc2c(nc[nH]c2=O)C1)C1(S(=O)(=O)c2ccccc2)CC1,0%
COCCOC1CCOC2(CCN(C(=O)c3ccc(C)nc3)CC2)C1 (stereo not drawn),37%
Cc1ccc(Cl)cc1N1CCN(C(c2ccc(F)cc2)c2nnc(-c3ccccc3)o2)CC1 (stereo not drawn),7.9µM*
COc1ccc(NC(=O)c2nnn3cc(C)[nH]c(=O)c23)cc1OC,-16%
Cc1nc2c(c(-c3ccc(Cl)cc3)n1)CCN(C(=O)c1ccccc1C)CC2,-15%
